Screens (PubChem BioAssay)
CRFR2-BP ag: agonists of CRF-BP/CRF-R2 complex, primary screen, cell-based, HEK293, calcium dye fluorescence, uHTS | CRF-binding protein / CRF receptor 2 complex (human) | calcium dye fluorescence (FLIPR); percent of saturating CRF peptide response | activation, % at 13.2 µM | 350,000 compounds, 0.46% hits | AID 588473, 2011;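 active = activation of at least 50%, plus an integration ratio under a set limit after plate pattern correction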;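 also: plate controls were neutral control wells without compound for no effect and CRF at EC100 for full effect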
IDE inh: human IDE inhibitors in live cells, primary screen, fluorescence polarization, HEK cells, FAbetaB substrate. Insulin-degrading enzyme (Homo sapiens), P14735. FAbetaB cleavage. inhibition, % at 5.59 µM. 320,000 compounds, 0.41% hits. AID 434962, 2010;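 active = percent inhibition above the average of all tested compounds plus 3 SD, set per screening campaign, cut at about 16% in these data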;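 also: IDE supplied by intact live HEK cells; FP after avidin binding of uncleaved biotin substrate so inhibition keeps polarization high; 0% = DMSO wells and 100% = 60 µM reference IDE inhibitor Ii1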
Target sequence (P14735 whole entry, looked up): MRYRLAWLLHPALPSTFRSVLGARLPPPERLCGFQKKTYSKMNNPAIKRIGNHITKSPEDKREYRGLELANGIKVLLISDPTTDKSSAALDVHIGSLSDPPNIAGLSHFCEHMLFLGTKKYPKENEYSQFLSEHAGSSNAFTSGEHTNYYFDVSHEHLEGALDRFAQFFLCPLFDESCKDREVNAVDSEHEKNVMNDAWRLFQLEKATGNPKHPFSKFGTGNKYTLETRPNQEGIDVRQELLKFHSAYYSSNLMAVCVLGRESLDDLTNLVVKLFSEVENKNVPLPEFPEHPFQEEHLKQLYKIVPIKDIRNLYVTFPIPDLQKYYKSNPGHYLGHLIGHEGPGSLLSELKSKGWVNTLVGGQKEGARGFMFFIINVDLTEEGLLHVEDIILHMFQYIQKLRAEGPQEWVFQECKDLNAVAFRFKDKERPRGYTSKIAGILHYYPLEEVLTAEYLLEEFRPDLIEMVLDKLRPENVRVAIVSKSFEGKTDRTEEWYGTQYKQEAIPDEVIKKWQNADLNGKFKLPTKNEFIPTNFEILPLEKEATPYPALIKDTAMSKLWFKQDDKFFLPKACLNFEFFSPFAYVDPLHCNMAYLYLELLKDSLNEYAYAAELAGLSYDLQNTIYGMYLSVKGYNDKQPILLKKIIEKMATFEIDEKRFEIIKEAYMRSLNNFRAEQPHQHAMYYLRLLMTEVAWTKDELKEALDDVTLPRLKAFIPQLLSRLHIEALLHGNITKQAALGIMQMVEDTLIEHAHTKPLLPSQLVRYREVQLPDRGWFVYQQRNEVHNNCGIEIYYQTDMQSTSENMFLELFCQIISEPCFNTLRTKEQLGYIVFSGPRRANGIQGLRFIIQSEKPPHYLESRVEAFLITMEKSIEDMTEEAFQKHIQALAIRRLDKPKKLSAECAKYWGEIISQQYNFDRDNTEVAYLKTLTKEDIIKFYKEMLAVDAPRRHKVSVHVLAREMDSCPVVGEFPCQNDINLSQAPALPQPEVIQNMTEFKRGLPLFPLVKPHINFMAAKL
RTF Ca sens act: cardiac RTF calcium sensitivity activators, primary screen, biochemical, IANBD-TnC fluorescence, EC20 calcium. Troponin I, cardiac muscle (Homo sapiens) + Troponin T, cardiac muscle (Homo sapiens) + …. IANBD-labeled TnC RTF fluorescence at EC20 calcium; 0% EC20 calcium, 100% full calcium. activation, % at 7.2 µM. 340,000 compounds, 0.24% hits;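 active = activation above the mean over all tested compounds plus 3 SD, cut at about 30% in these data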;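 also: rise in fluorescence read as greater calcium sensitivity of cardiac thin filaments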
IDE cell activ: human IDE activators in live cells, primary screen, fluorescence polarization, HEK cells, FAbeta-B substrate; Insulin-degrading enzyme (Homo sapiens), P14735; FAbeta-B cleavage; 0% vehicle, 100% cell-free pure enzyme wells; activation, % at 5.96 µM; 340,000 compounds, 0.073% hits;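 active = activation above the mean of all tested compounds plus 3 SD, set per screening campaign, cut at about 17% in these data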
RTF Ca sens inh: cardiac RTF calcium sensitivity inhibitors, primary screen, biochemical, IANBD-TnC fluorescence, EC70 calcium | Troponin I, cardiac muscle (Homo sapiens) + Troponin T, cardiac muscle (Homo sapiens) + … | IANBD-labeled cardiac RTF, Ca2+ fluorescence | inhibition, % at 7.15 µM | 340,000 compounds, 0.12% hits;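 active = inhibition above the mean inhibition of all tested compounds plus 3 SD, cut at about 17% in these data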;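 also: assay run at fixed EC70 calcium of 1.6 mM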
CRFR2-BP antag: antagonists of CRF-BP/CRF-R2 complex, primary screen, cell-based, HEK293, calcium dye fluorescence, uHTS; CRF-induced calcium fluorescence; inhibition, % at 11.8 µM; 350,000 compounds, 0.59% hits;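 active = inhibition of the ligand-induced calcium signal above about 50% at the single tested concentration, limit read from the data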
Active calls of the source: *; · = not tested or not shown; ! = a repeat was not active. Only some compounds are listed: those with a hit (about 1.5% of all), similar ones and a draw of the others.

SMILES	CRFR2-BP ag	IDE inh	RTF Ca sens act	IDE cell activ	RTF Ca sens inh	CRFR2-BP antag
CN(C)c1ccc(C=C2SC(=S)N(Cc3ccco3)C2=O)cc1	169*	·	·	·	·	-129
COc1ccc(-c2nc3c(c(=O)c4ccccc4n3C)c(=O)n2Cc2ccccc2)cc1	53*	2	3	5	-2	-37
COc1ccc(NC(=S)N2CCN(Cc3ccco3)CC2)c(OC)c1	-1	8	0	-6	-13	1
CCCCN1CCN=C1Nc1ccccc1	0	-4	3	1	4	-4
C#CCOCCOCCOCCNc1nc(N2CCN(C(=O)CCCCCCCCCCNC(=O)[C@H]([C@@H](C)CC)n3cc(CCCCCN)nn3)CC2)nc(N2CCN(C(=O)CCCCCCCCCCNC(=O)[C@H]([C@@H](C)CC)n3cc(CCCCN=C(N)N)nn3)CC2)n1	·	-5	6	51*	2	·
COC(C[C@@H](O)[C@@H](C)[C@H](O)COCc1ccccc1)OC	-1	·	1	6	5	0
CCC(C(=O)NCCN1CCOCC1)n1c2ccccc2c2nc(=O)cc(C)n21 (stereo unspecified)	1	1	-1	0	0	52*
O=C1c2cccc3c([N+](=O)[O-])ccc(c23)C(=O)N1O	11	-2	7	2	-8	-6
CN(c1ccccc1)S(=O)(=O)c1cccc(NC(=O)COc2cccc([N+](=O)[O-])c2)c1	-3	4	3	18*	-11	52*
COc1ccc(C(=O)NNC(=S)NC(=O)c2cccs2)cc1	43	-1	2	3	-3	-22
COc1ccccc1C(=O)NNC(=S)NC(=O)c1sc2ccccc2c1Cl	170*	1	3	-1	-5	-94
CCCCCn1nc(C)c(/C=N\NC(=O)c2cc(C)oc2C)c1C	107*	-5	7	-2	-2	-176
COc1ccc(Cn2c(SCc3ccc(C)cc3)nc3cc(OC)c(OC)cc3c2=N)cc1Cl	0	1	-2	20*	3	-1
Cc1c(-c2ccc(Cl)cc2)[n+](=O)c(-c2ccccc2)cn1[O-]	0	2	·	·	·	111*
Cc1nn(C)c(C)c1Nc1ccc(N2C(=O)C3CC=CCC3C2=O)cc1[N+](=O)[O-] (stereo unspecified)	0	0	-1	-2	-10	-17
COc1ccc(-c2nnc(SCc3ccccn3)n2C)cc1	4	1	-2	0	-15	2
CC1(C)COCN1S(=O)(=O)c1ccc(C(=O)Nc2nnc(-c3ccc(Cl)s3)o2)cc1	90*	4	·	·	·	22
CCOC(=O)C(C)(C)N(Cc1ccc(C)cc1)S(=O)(=O)c1ccc(Cl)c([N+](=O)[O-])c1	-1	3	2	5	13	67*
CCOc1cc(/C=N/NC(=O)c2ccccc2-n2cccc2)ccc1O	-2	0	1	-5	0	13
Cc1[nH]n(-c2ccccc2)c(=O)c1/C=N/NC(=O)c1cccc([N+](=O)[O-])c1	-2	-1	0	8	-12	43
Cc1cccc(N(C(=O)c2nsc(Cl)c2Cl)C(C(=O)NC2CCCC2)c2ccc(O)cc2)c1C (stereo unspecified)	-4	0	0	-1	0	91*
NC(=S)N/N=C\c1ccccc1OCc1ccccc1	-3	-3	1	-3	0	37
COc1cccc(CN2CCN(S(=O)(=O)c3ccc(NC(C)=O)cc3)CC2)c1OC	1	-1	1	1	-1	6
O=C(CN1CCN(C(=O)C2CCCO2)CC1)Nc1ccc(Br)cc1 (stereo unspecified)	1	4	1	2	-10	-2
Clc1nssc1=Nc1ccc(Br)cc1	107*	·	-1	-11	8	29
SMILES	CRFR2-BP ag	IDE inh	RTF Ca sens act	IDE cell activ	RTF Ca sens inh	CRFR2-BP antag
CCNC(=S)NNC(=O)c1ccc(OC)cc1	1	-4	8	1	-9	-9
Clc1ccc(C2=CC(c3ccco3)n3ncnc3N2)cc1 (stereo unspecified)	349*	12	217*	-25	-205	-100
COC(=O)c1nn(-c2ccccc2)c(Sc2ccc(Br)cc2)c1/C=N/O	-1	1	-3	1	-1	-15
CCn1c(SCC(=O)N2CCCCC2C)nc2c1c(=O)n(C)c(=O)n2C (stereo unspecified)	2	3	4	-7	-1	-10
CCOC(=O)c1ccc(NC(=O)NCc2cccnc2)cc1	0	-4	-2	1	-5	-3
O=c1c2cc(Br)ccc2nc(-c2cccc(C(F)(F)F)c2)n1O	148*	3	-1	3	-11	33
CCC(C)(C)NC(=O)c1cc([N+](=O)[O-])ccc1N1CCOCC1	-1	7	5	0	11	-4
Cc1ccccc1Cn1c(=O)sc2ccccc2c1=O	-5	0	4	-5	0	56*
Cc1cccc(NS(=O)(=O)c2cccc(C(=O)N3CCN(c4ccccn4)CC3)c2)c1	-2	0	-4	-10	3	115*
CC1=C(C#N)C(=O)NC(C)(C)C1	17	1	6	0	-24	54*
CC(=O)Nc1cc2c(cc1C(=O)C(C)C)OCCO2	-1	0	-2	2	-4	5
COc1ccc(S(=O)(=O)N2CCCCCC2)cc1C(=O)N(C)Cc1ccc(C(C)(C)C)cc1	2	·	3	7	-5	78*
COC(=O)c1cc(OC)c(OC)cc1NC(=O)C(C)Sc1ccc(C)cc1 (stereo unspecified)	-1	-2	3	-2	-6	50*
CSc1ccc(CCNC(=O)c2ccc(CS(=O)Cc3ccc(Cl)cc3)o2)cc1 (stereo unspecified)	2	6	-1	-4	-1	80*
CC(C)C(NS(=O)(=O)c1ccc2c(c1)oc(=O)n2C)C(=O)N1CCN(C2CCCCC2)CC1 (stereo unspecified)	1	8	5	2	-4	58*
c1ccc2c(c1)CCCN2Cc1nnnn1CC1CCCO1 (stereo unspecified)	7	-4	37*	2	-64	9
C=C(C)CSc1nc2c(cc1C#N)CCC2	-1	-1	-5	2	5	64*
CCOC(=O)Cc1csc(NC(=S)NC(=O)c2ccc([N+](=O)[O-])cc2)n1	18	9	-3	4	-3	57*
Cc1ccc(Nc2nc(/N=C/NO)n[nH]2)cc1C	2	1	-3	2	-7	6
CCCCCCc1cc2cc(S(=O)(=O)c3ccc(F)cc3)c(=O)oc2cc1O	54*	1	-19	1	-6	11
CC(C)(C)NC(=O)C(c1ccccn1)N(C(=O)C1CSC(=O)C1)c1cccc(F)c1 (stereo unspecified)	-1	2	6	0	-9	70*
